Results: PMC4336329 (PLoS ONE, 2015)
The campaign covered roughly 310,000 compounds. About 14,000 (4.5%) showed an effect of 50% or more. The effect is printed as a negative number. The list comes from a sample in which strong results are over-represented; it also holds similar structures and randomly drawn compounds.

target: human ether-à-go-go-related gene (hERG) potassium channel (human, UniProt Q12809); experiment: primary screen, population patch clamp on CHO cells stably expressing hERG; higher = less effect of the substance
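Note: peak tail current of the secondary pulse compared with the same well before compound.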

human ether-à-go-go-related gene (hERG) potassium channel, sequence (Q12809 whole entry, looked up): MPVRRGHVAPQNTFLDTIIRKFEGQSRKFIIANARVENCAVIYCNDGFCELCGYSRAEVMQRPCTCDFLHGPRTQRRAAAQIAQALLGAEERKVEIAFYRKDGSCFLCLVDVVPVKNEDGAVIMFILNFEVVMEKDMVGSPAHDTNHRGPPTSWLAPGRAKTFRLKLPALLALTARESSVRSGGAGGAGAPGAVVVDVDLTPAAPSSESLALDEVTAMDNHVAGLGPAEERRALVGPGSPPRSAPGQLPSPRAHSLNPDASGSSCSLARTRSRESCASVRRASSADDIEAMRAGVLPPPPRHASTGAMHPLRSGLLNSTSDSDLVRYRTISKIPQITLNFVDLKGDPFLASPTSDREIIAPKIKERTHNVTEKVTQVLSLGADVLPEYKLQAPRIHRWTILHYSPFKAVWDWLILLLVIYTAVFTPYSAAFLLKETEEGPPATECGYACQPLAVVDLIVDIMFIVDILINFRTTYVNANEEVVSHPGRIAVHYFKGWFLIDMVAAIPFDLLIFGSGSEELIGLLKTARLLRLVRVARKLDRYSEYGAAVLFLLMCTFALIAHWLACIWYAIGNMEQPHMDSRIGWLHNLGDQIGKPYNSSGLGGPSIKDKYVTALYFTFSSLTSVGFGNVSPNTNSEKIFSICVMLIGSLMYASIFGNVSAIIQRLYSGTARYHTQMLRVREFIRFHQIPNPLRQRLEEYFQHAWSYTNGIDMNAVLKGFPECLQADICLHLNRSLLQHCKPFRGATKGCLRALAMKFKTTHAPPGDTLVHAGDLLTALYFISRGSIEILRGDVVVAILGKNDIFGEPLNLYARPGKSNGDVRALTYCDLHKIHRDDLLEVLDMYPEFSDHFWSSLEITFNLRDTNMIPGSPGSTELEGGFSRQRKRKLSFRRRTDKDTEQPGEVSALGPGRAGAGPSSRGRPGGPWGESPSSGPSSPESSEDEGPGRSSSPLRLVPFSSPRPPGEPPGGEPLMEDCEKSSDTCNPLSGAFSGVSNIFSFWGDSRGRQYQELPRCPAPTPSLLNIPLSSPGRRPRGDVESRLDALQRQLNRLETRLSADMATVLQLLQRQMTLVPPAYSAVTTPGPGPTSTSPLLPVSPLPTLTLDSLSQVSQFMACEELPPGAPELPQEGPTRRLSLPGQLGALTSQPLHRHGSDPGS

Structure (SMILES)	hERG current change (%, negative = inhibition) at 10uM [%]
CCc1cc2c(CN3CCN(CCO)CC3)cc(=O)oc2cc1O	15.6
COc1cccc(Cn2nc(C(=O)O)c3ccccc3c2=O)c1	9.63
CN1CCc2nc(SC(C(=O)O)c3ccccc3)c(C#N)c(-c3cccs3)c2C1 (stereo not drawn)	19.4
Cc1ccccc1CN1C[C@@H]2C[C@@H](c3ccc4nsnc4c3)N3CCC[C@@]23C1=O	-18.1
O=C(/C=C/c1cccc([N+](=O)[O-])c1)NCCSCc1cccc(Cl)c1	-18.9
O=C(COC(=O)c1ccc(F)cc1F)Nc1ccc2[nH]c(=O)[nH]c2c1	10.3
O=C(CN1C(=O)NC(c2ccccc2)(c2ccccc2)C1=O)N1CCOCC1	0.969
Nc1ncc(CN2CCCC(C(=O)Nc3ccc(-c4ccco4)cc3)C2)cn1 (stereo not drawn)	-17.8
COc1ccccc1-c1nn(-c2ccccc2)cc1C(=O)NCC(c1ccco1)N1CCCC1 (stereo not drawn)	-53
CN1CCN(C2Cc3ccccc3Sc3ccc(Cl)cc32)CC1.O=C([O-])/C=C\C(=O)[O-] (stereo not drawn)	-65.9
Nc1nc(-c2ccc(Cl)cc2)nn1C(=O)c1ccco1	23.3
COc1ccc(C(CNC(=O)CCNC(=O)c2ccccc2OC)N2CCCC2)cc1 (stereo not drawn)	-14.1
Cc1cc(-c2nnc(CCC(=O)NCc3ccc(F)c(F)c3)o2)no1	2.95
Cc1ccc(S(=O)(=O)c2cc3c(=O)n4cccc(C)c4nc3n(C3CCCCC3)c2=N)cc1	15.7
Cl.O=C(Nc1cc(F)cc(F)c1)c1ccc(NCCCN2CCCCCC2)c([N+](=O)[O-])c1	-72.1
COc1cccc(CN(C)C(=O)c2cc(COc3ccc4ncccc4c3)on2)c1	-14.8
CN(CC(=O)Nc1ccc(F)cc1)C(=O)COC(=O)C1CCN(c2ccc(C(F)(F)F)cn2)CC1	-65.5
CCOc1ccc(-n2cnnn2)cc1S(=O)(=O)N1CCCCC1	-10.1
N#CCSc1nnc(C2CCCCC2)n1-c1ccccc1	4.45
COc1ccccc1NC(=O)CN(Cc1ccco1)C(=O)c1ccc(Cl)nc1	-28.4
O=C(CNC(=O)c1cccs1)NCC(=O)OCc1ccc(F)cc1	-13.1
Oc1ccc(N2CCN(Cc3ccc(OCCCN4CCCCC4)cc3)CC2)cc1	5.11
CN(C)S(=O)(=O)c1cccc(-c2csc(=Nc3ccccc3)n2CCCN2CCOCC2)c1	-26.5

Structure (SMILES)	hERG current change (%, negative = inhibition) at 10uM [%]
O=C(Nc1ccc(N2CCOCC2)c(F)c1)c1cccs1	1.9
O=C(COc1ccccc1)Nc1ccccc1N1CCN(c2ccccc2)CC1	1.02
COc1cc(CN2CCC(n3nccc3NC(=O)c3ccc4c(c3)OCO4)CC2)ccc1O	-6.7
COc1ccc(-c2cc(=O)[nH]c(=O)[nH]2)cc1	-3.74
O=C(Cn1c(=O)[nH]c2ccccc2c1=O)N1CCN(Cc2ccc3c(c2)OCO3)CC1	0.172
Cc1ccc(C)c(NC(=O)c2cc3c([nH]c4ccccc43)c(C)n2)c1	5.7
CCOC(=O)NNC(=O)CCn1c2c(c3ccccc31)CCCC2	-16.4
CN(C)c1oc(/C=C/c2ccccc2)nc1C#N	8.93
O=S(=O)(c1ccc(SCc2ccccc2)nc1)N1CCCCC1	4.03
CCC(c1nnnn1CS(=O)(=O)c1ccc(C)cc1)N1CCN(c2nc3ccccc3s2)CC1 (stereo not drawn)	-4.38
CNc1c(NS(=O)(=O)c2ccc(F)c(Cl)c2)c(=O)oc2ccccc12	3.54
Cc1cc(C)n(-c2cc(N3CCN(C(=O)c4cccc(Br)c4)CC3)ccc2[N+](=O)[O-])n1	-67.6
CC(C)Cn1c(N)c(C(=O)COC(=O)COc2cccc(C(F)(F)F)c2)c(=O)n(C)c1=O	-50.9
CCN(CC)S(=O)(=O)c1ccc(N2CCCC2)c(NC(=O)c2ccncc2)c1	-22.6
Cc1ccc(C(c2nnnn2Cc2cccs2)N2CCN(Cc3ccc4c(c3)OCO4)CC2)cc1 (stereo not drawn)	-75.3
Cc1cccc(N=C2C(=O)Nc3c(Cl)cccc32)c1	18.5
O=C1CCC(C(=O)N2CCC(CO)(Cc3ccc(Cl)cc3)CC2)=NN1	-32.5
COc1ccc(/C=C/c2nc3sc4c(c3c(=O)o2)CCC4)cc1	4.28
O=C(C1=C[C@@H](c2csc3ccccc23)C[C@@H](OCCCCO)O1)N1CCN(Cc2ccc3c(c2)OCO3)CC1	-11
Cc1ccc(-n2nc3ccc(NC(=O)/C=C/c4ccco4)cc3n2)cc1	7.32
COc1cc2c(cc1OC)CN(C(=O)c1sc(-c3cnccn3)nc1C)CC2	0.572
CC1(C)CC(=O)C2=C(C1)N(CCN1CCOCC1)C1=C(C(=O)CC(C)(C)C1)C2c1ccc(Cl)cc1	-34.1
